Measurements taken from PubChem BioAssay AID1159580 (chemical genetic matrix, 2015).
Several values for one entry are separate records, joined by “and”; a condition that tells them apart may be missing. Equal entries are not always repeated. Among all 5,500 compounds or so, about 2,000 (36%) were called active. Another 18% or so got no clear call; they are omitted. No stated cut-off is given here; in the data, active means normalized growth mostly below about 0.91 (no sharp cut-off); inconclusive means no clear call, values can overlap the other calls; inactive means mostly above about 0.92. Some of the results follow.

Experiment: chemical genetic growth profiling, strain panel (AID 1159580);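 further: tested at 20 µM; growth read once vehicle control cultures reached saturation at 30 °C; 1 = growth at the plate median or of vehicle wells; lower values mean less growth of the strain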
Conditions: S. cerevisiae deletion strains, growth OD

Measured: normalized growth

CCOC(=O)c1ccc(N)cc1
inactive: locus YAL021C, strain ccr4, hits give low values 1.03 | locus YAL026C, strain drs2, hits give low values 1 | locus YAL030W, strain snc1, hits give low values 1.01 | locus YBL061C, strain skt5, hits give low values 0.999 | locus YBR009C, strain hhf1, hits give low values 0.98 | locus YBR021W, strain FUR4, hits give low values 0.998 | locus YBR023C, strain chs3, hits give low values 1.03 | locus YBR171W, strain sec66, hits give low values 1.03 | locus YBR229C, strain ROT2, hits give low values 0.999 | locus YBR231C, strain swc5, hits give low values 1 | locus YBR279W, strain paf1, hits give low values 1 | locus YCL011C, strain gbp2, hits give low values 0.987 | locus YCL016C, strain dcc1, hits give low values 1.01 | locus YCL029C, strain bik1, hits give low values 0.993 | locus YCL061C, strain MRC1, hits give low values 1.01 | locus YCL069W, strain vba3, hits give low values 0.993 | locus YCR088W, strain abp1, hits give low values 1.01 | locus YDL005C, strain med2, hits give low values 1.01 | locus YDL035C, strain GPR1, hits give low values 1.01 | locus YDL040C, strain nat1, hits give low values 1.01 | locus YDL074C, strain BRE1, hits give low values 0.994 | locus YDL101C, strain DUN1, hits give low values 0.993 | locus YDL185W, strain tfp1, hits give low values 0.994 | locus YDL192W, strain arf1, hits give low values 1.01 | locus YDR001C, strain nth1, hits give low values 0.999 | locus YDR069C, strain doa4, hits give low values 1.04 | locus YDR101C, strain arx1, hits give low values 1.01 | locus YDR137W, strain rgp1, hits give low values 1.01 | locus YDR150W, strain NUM1, hits give low values 0.993 | locus YDR159W, strain sac3, hits give low values 1 | locus YDR162C, strain NBP2, hits give low values 0.999 | locus YDR195W, strain ref2 1.09 | locus YDR297W, strain sur2, hits give low values 1.01 | locus YDR318W, strain mcm21, hits give low values 0.994 | locus YDR334W, strain swr1, hits give low values 1.02 | locus YDR335W, strain msn5, hits give low values 1.02 | locus YDR388W, hits give low values 0.989 | locus YDR392W, strain spt3, hits give low values 0.941 | locus YDR502C, strain sam2, hits give low values 0.987 | locus YEL003W, strain gim4, hits give low values 1.02 | locus YEL037C, strain rad23, hits give low values 1.01 | locus YEL061C, strain CIN8 (second series), hits give low values 1.04 | locus YEL061C, strain CIN8, hits give low values 1.01 | locus YER015W, strain faa2, hits give low values 1.01 | locus YER016W, strain bim1, hits give low values 0.972 | locus YER110C, hits give low values 0.995 | locus YER111C, strain swi4, hits give low values 1 | locus YER155C, strain BEM2 (second series), hits give low values 0.952 | locus YER155C, strain BEM2, hits give low values 1.01 | locus YER167W, strain BCK2, hits give low values 1 | locus YFR010W, strain ubp6, hits give low values 1.02 | locus YGL078C, strain dbp3, hits give low values 0.996 | locus YGL086W, strain mad1, hits give low values 0.993 | locus YGL167C, strain pmr1, hits give low values 1.03 | locus YGL173C, strain kem1, hits give low values 0.998 | locus YGL227W, strain vid30, hits give low values 1.02 | locus YGL240W, strain doc1, hits give low values 0.996 | locus YGL248W, strain PDE1, hits give low values 0.997 | locus YGL253W, strain hxk2, hits give low values 1.01 | locus YGR135W, strain pre9, hits give low values 0.99 | locus YGR252W, strain gcn5, hits give low values 0.959 | locus YHR013C, strain ard1, hits give low values 1.04 | locus YHR027C, strain rpn1, hits give low values 1.01 | locus YHR030C, strain SLT2, hits give low values 1.01 and 1.02 | locus YHR079C, strain IRE1 (second series), hits give low values 0.994 | locus YHR079C, strain IRE1, hits give low values 0.993 | locus YHR094C, strain hxt1, hits give low values 0.984 | locus YHR129C, strain ARP1, hits give low values 1 | locus YHR142W, strain chs7, hits give low values 0.963 | locus YHR200W, strain rpn10, hits give low values 0.989 | locus YIL066C, strain RNR3, hits give low values 1.02 | locus YIL073C, strain SPO22, hits give low values 0.943 | locus YIL125W, strain kgd1, hits give low values 0.991 | locus YIR030C, strain dcg1, hits give low values 0.997 | locus YJL092W, strain hpr5, hits give low values 1.02 | locus YJL095W, strain BCK1 (second series), hits give low values 1.01 | locus YJL095W, strain BCK1, hits give low values 0.995 and 0.999 | locus YJL115W, strain asf1, hits give low values 1.02 | locus YJL129C, strain trk1, hits give low values 1.04 | locus YJL134W, strain LCB3, hits give low values 1 | locus YJL154C, strain vps35, hits give low values 1.01 | locus YJL164C, strain tpk1, hits give low values 0.982 | locus YJL166W, strain qcr8, hits give low values 1.01 | locus YJL168C, strain set2, hits give low values 0.992 | locus YJL187C, strain SWE1 (second series), hits give low values 0.985 | locus YJR043C, strain POL32, hits give low values 1.02 | locus YJR066W, strain TOR1, hits give low values 0.966 | locus YKL009W, strain mrt4, hits give low values 0.976 | locus YKL068W, hits give low values 0.993 | locus YKL085W, strain MDH1 (second series), hits give low values 0.996 | locus YKL085W, strain MDH1, hits give low values 0.996 | locus YKL160W, strain elf1, hits give low values 1.02 | locus YKL190W, strain CNB1, hits give low values 0.988 | locus YKR001C, strain vps1, hits give low values 0.987 | locus YKR091W, strain srl3, hits give low values 1.01 | locus YLL001W, strain dnm1, hits give low values 1.01 | locus YLL026W, hits give low values 1.02 | locus YLL041C, strain sdh2, hits give low values 1.02 | locus YLR027C, strain aat2, hits give low values 1 | locus YLR039C, strain RIC1, hits give low values 1.01 | locus YLR058C, strain SHM2, hits give low values 0.999 | locus YLR102C, strain apc9, hits give low values 0.989 | locus YLR113W, strain HOG1, hits give low values 0.979 | locus YLR221C, strain rsa3, hits give low values 1.01 | locus YLR258W, strain gsy2, hits give low values 0.998 | locus YLR262C, strain YPT6 (second series), hits give low values 1.03 | locus YLR262C, strain YPT6, hits give low values 0.988 | locus YLR268W, strain sec22, hits give low values 0.991 | locus YLR320W, strain mms22, hits give low values 0.978 | locus YLR330W, strain CHS5, hits give low values 1.01 | locus YLR342W, strain FKS1 (second series), hits give low values 1.03 | locus YLR342W, strain FKS1, hits give low values 1 | locus YLR357W, strain rsc2, hits give low values 1.05 | locus YLR370C, strain arc18, hits give low values 1.01 | locus YLR371W, strain rom2, hits give low values 0.994 | locus YLR384C, strain iki3, hits give low values 1.02 | locus YLR418C, strain cdc73, hits give low values 0.988 | locus YML016C, strain PPZ1, hits give low values 1 | locus YML032C, strain rad52, hits give low values 0.995 | locus YML120C, strain ndi1, hits give low values 1.02 | locus YML124C, strain tub3, hits give low values 0.992 | locus YMR058W, strain fet3, hits give low values 1.03 | locus YMR078C, strain ctf18, hits give low values 0.998 | locus YMR125W, strain sto1, hits give low values 1.01 | locus YMR129W, hits give low values 1.01 | locus YMR205C, strain PFK2, hits give low values 1.01 | locus YMR223W, strain ubp8, hits give low values 0.997 | locus YMR231W, strain pep5, hits give low values 1.01 | locus YMR263W, strain SAP30, hits give low values 1 | locus YMR307W, strain GAS1, hits give low values 1.09 | locus YNL067W, strain RPL9B, hits give low values 0.975 | locus YNL071W, strain lat1, hits give low values 0.983 | locus YNL183C, strain NPR1, hits give low values 0.949 | locus YNL209W, strain ssb2, hits give low values 0.993 | locus YNL233W, strain BNI4, hits give low values 1.01 | locus YNL248C, strain rpa49, hits give low values 1 | locus YNL250W, strain rad50, hits give low values 0.983 | locus YNL271C, strain bni1, hits give low values 0.993 | locus YNL298W, strain CLA4, hits give low values 1.01 | locus YNL307C, strain MCK1, hits give low values 0.986 | locus YNL322C, strain KRE1 (second series), hits give low values 1.01 | locus YNR049C, strain mso1, hits give low values 1.02 | locus YNR052C, strain pop2, hits give low values 0.987 | locus YOL006C, strain TOP1, hits give low values 1.03 | locus YOL012C, strain htz1 0.986 | locus YOL147C, strain pex11, hits give low values 0.993 | locus YOR001W, strain rrp6, hits give low values 1.02 | locus YOR061W, strain CKA2, hits give low values 0.996 | locus YOR069W, strain VPS5, hits give low values 0.998 | locus YOR070C, strain gyp1, hits give low values 0.989 | locus YOR080W, strain dia2, hits give low values 1.03 | locus YOR083W, strain WHI5, hits give low values 1.01 | locus YOR106W, strain vam3, hits give low values 1.02 | locus YOR136W, strain idh2, hits give low values 0.98 | locus YOR144C, strain elg1, hits give low values 0.997 | locus YOR184W, strain ser1, hits give low values 0.991 | locus YOR231W, strain MKK1, hits give low values 0.989 | locus YOR265W, strain rbl2, hits give low values 1.01 | locus YOR270C, strain vph1, hits give low values 0.973 | locus YOR290C, strain snf2, hits give low values 0.988 | locus YOR316C, strain cot1, hits give low values 0.989 | locus YPL051W, strain arl3, hits give low values 1.02 | locus YPL055C, strain LGE1, hits give low values 1 | locus YPL078C, strain atp4, hits give low values 1.03 | locus YPL106C, strain sse1, hits give low values 0.946 | locus YPL240C, strain hsp82, hits give low values 1.02 | locus YPL241C, strain CIN2, hits give low values 1 | locus YPL256C, strain CLN2, hits give low values 0.983 | locus YPR119W, strain clb2, hits give low values 0.99 | locus YPR141C, strain kar3, hits give low values 0.999 | locus YPR163C, strain tif3, hits give low values 1 | locus YPR167C, strain met16, hits give low values 0.996 | strain wtn01, hits give low values 0.997
